An excerpt weighted towards active compounds, which were near 13% of everything screened.
USP30 block: blocks human USP30 ubiquitin-rhodamine cleavage. Q70CQ3. purified USP30, Ub-rhodamine cleavage fluorescence. inhibition, % at 25 µM. hit rate 5.3% among 47,000. AID 1645860
UCHL1 inh: human UCHL1 deubiquitinase inhibition | hit rate 0.2% among 47,000 | inhibition, % at 20 µM | AID 1645859 | P09936 | purified UCHL1, Ub-rhodamine cleavage fluorescence
USP17 inh: blocks human USP17 ubiquitin-rhodamine cleavage. AID 1645855. purified USP17, Ub-rhodamine cleavage fluorescence, 3 h. hit rate 6.5% among 47,000. A8MUK1. inhibition, % at 50 µM
USP10 inh: blocks human USP10 ubiquitin-rhodamine cleavage. Q14694. purified USP10, Ub-rhodamine fluorescence, 60 min. inhibition, % at 20 µM. hit rate 1.1% among 47,000
Target sequence (Q14694 whole entry, looked up): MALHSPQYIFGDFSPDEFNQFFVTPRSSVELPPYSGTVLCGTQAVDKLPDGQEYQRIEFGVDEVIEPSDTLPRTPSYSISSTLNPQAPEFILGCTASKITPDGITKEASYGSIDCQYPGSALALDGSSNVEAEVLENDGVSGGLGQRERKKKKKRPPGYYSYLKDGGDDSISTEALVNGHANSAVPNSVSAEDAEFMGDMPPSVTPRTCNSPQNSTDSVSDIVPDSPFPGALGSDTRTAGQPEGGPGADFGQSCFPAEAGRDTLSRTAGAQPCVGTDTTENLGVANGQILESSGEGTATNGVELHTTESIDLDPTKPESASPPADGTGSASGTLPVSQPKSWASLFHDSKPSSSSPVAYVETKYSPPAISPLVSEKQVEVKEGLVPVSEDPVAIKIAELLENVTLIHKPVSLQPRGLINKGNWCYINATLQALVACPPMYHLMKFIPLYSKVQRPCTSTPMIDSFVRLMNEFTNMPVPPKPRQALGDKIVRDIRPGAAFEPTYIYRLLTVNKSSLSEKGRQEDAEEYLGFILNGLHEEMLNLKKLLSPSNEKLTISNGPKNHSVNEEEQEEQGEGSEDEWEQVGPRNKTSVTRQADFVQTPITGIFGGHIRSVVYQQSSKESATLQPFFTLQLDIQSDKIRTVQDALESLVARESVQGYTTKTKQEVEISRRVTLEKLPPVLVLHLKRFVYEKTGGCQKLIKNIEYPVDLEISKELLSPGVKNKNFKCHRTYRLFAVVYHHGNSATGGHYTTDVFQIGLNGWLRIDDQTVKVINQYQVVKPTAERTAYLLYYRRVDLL
USP8 block: blocks human USP8 ubiquitin-rhodamine cleavage. P40818. purified USP8, Ub-rhodamine cleavage fluorescence, 30 min. inhibition, % at 20 µM. hit rate 4.2% among 47,000. AID 1645853
USP7 block: inhibitors of human USP7 deubiquitinase; hit rate 0.3% among 47,000; AID 1645854; Q93009; purified USP7, Ub-rhodamine cleavage fluorescence; inhibition, % at 20 µM
* marks the source's active call; other numbers are inactive results; i = inactive. Rule as the data show it: active = inhibition above about 30%; inactive = the rest.

SMILES	USP30 block	UCHL1 inh	USP17 inh	USP10 inh	USP8 block	USP7 block
CN1C(=O)COc2cc(-c3noc(C(=O)NC4CCCCC4)n3)ccc21	31*	2	26	-1	19	-7
Cc1c(C(=O)NCc2cccc(Br)c2)oc2c1-c1[nH]ncc1CC2	-29	0	62*	-3	84*	-24
O=C(O)CSc1nccn1-c1ccccc1	0	-5	-2	1	8	0
COCCn1cc(NC(=O)N2CCN(c3ccccc3F)CC2)c2ccccc21	0	1	13	-3	54*	-1
O=S(=O)(NC1CCc2ccccc21)c1ccc(-n2cnnn2)cc1 (configuration not stated)	39*	0	4	6	11	4
COCCn1cc(NC(=O)Nc2ccccc2Cl)c2ccccc21	-24	-2	-10	-1	7	-3
CSc1ccc(CN2CCN(C(=O)c3cccnc3)CC2)cc1	11	2	13	3	18	2
O=C(Cc1nc(-c2ccccc2)n[nH]1)NCc1ccccc1F	1	0	-9	0	-5	-3
O=C(CCc1cccnc1)N1CCCC2(CCCN2Cc2cccc(F)c2)C1 (configuration not stated)	44*	-1	11	-3	-81	0
O=C(CN1CCCCCC1)Nc1cc([N+](=O)[O-])ccc1Cl	28	0	45*	4	-69	-1
Cc1ccc(S(=O)(=O)c2cnc(-c3ccccc3)nc2Oc2ccc(Cl)cc2C)cc1	24	2	12	4	20	8
Cc1cccc(C(=O)N2CCN(c3nc(-c4ccc(Cl)cc4)no3)CC2)c1	40*	9	13	2	9	-13
O=C(Nc1cc(F)c2nc(N3CCOCC3)ccc2c1)C1CCCCC1	-38	-2	22	-8	71*	0
CCNC(=O)c1cc2nc(N(C)C)n(-c3ccccc3)c2s1	-38	0	38*	-3	75*	-4
COc1ccccc1OCCn1c(C2CC(=O)N(C(C)(C)C)C2)nc2ccccc21 (configuration not stated)	4	-1	-6	2	6	-22
O=C(NCc1cc(F)cc(F)c1)c1c(O)c2cnn(Cc3ccccc3)c2[nH]c1=O	7	0	11	11	17	3
Cc1cccc(NC(=O)C2CCCN(S(=O)(=O)c3cccnc3)C2)c1C (configuration not stated)	8	-4	6	-1	0	-5
Cc1nc2cc(N3CC(C(=O)Nc4ccc(F)cc4C)CC3=O)ccc2o1 (configuration not stated)	76*	1	63*	0	22	2
CCN(CC)S(=O)(=O)c1ccc(N2CCOCC2)c(NC(=O)Cc2ccc(OC)cc2)c1	-15	-1	-6	-2	-13	0
CCc1ccc(NC(=O)COc2cccc(-n3cnnn3)c2)cc1	63*	0	25	3	-75	-5
O=C(CN1CCCCC1)Nc1nnc(-c2ccc([N+](=O)[O-])cc2)s1	34*	7	38*	11	-79	4
O=C(NCc1nnc(SCC(=O)N2CCc3ccccc32)o1)c1cccs1	-1	-2	2	4	-2	0
Cc1nc2c(c(=O)n1CC(=O)Nc1ccccc1F)CCN(Cc1ccccc1)C2	-59	-1	-17	-1	-11	-3
Cc1ccc(CNC(=O)Cn2c(=O)c3sccc3n(CC(=O)Nc3ccc(Br)cc3)c2=O)cc1	26	1	10	3	23	8
COc1ccc(C2(c3nnc(Cc4ccccc4F)o3)CCOCC2)cc1	-6	-2	-3	-1	4	-9
COc1ccc(CCN2Cc3cc4ccccc4nc3OC2=O)cc1	7	0	0	2	5	2
